Hits are enriched below; roughly 12% of the tested compounds scored in any of these assays.
AmpC inh no detg: AmpC beta-lactamase inhibition without detergent; P00811; AmpC nitrocefin hydrolysis, absorbance 480 nm, 0.0001% Triton; Potency, µM (top dose mostly 57.1 µM), inactives show at the highest dose activity change, negative = inhibition, usual class: inhibitors; 330,000 compounds, 0.52% hits; AID 485341;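 also: plate controls were no compound for no effect and no enzyme for full effect; nearly all actives have a fitted effect of over 20% in size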
Target sequence (P00811 whole entry, looked up): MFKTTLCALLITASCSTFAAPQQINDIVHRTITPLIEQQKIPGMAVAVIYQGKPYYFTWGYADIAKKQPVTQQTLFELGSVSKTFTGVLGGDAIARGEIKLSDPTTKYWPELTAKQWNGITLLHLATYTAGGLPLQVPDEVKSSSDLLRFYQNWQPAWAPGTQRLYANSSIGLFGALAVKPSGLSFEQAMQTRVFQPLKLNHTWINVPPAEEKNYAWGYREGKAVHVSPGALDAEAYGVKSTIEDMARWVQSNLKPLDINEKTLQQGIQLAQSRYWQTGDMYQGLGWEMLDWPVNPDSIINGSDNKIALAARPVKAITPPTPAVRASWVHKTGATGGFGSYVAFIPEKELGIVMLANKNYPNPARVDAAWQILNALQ
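20 mM phosphate pH 7.0 + 0.01% (detergent screen) or 0.0001% Triton X-100; 5.3 nM AmpC reagent; cpd preinc 15 min RT; nitrocefin (800 uM stock) to start; A480 q20 s × 4 min; Activity was normalised to no-enzyme and no-compound control wells.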
Pf growth 96h: P. falciparum growth inhibition at 96 hours; P. falciparum luciferase reporter growth, 96 h; Potency, µM (top dose mostly 28.7 µM), for inactives: at the top dose activity change, negative = inhibition, usual class: inhibitors; 320,000 compounds, 6.9% hits; also: % is scaled to controls: 0 for no effect and ±100 for the full control effect
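Readout is luminescence from an integrated firefly luciferase in P. falciparum. Red cells, 2% hematocrit and 0.05% parasitemia final, were cultured with compound through two parasite generations (96 hours) at 37 C, 5% CO2.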
SARS PLP yeast: SARS-CoV PLP inhibition in yeast; S. cerevisiae expressing SARS-CoV PLpro, growth rescue; Potency, µM (highest dose often 32.9 µM), for the others: at the highest dose activity, positive = growth rescue, actives largely listed as activators; 330,000 compounds, 0.19% hits; AID 485353; calls by dose curve; also: 0% is about no effect; nearly all actives have a fitted effect of over 55% in size
AmpC detergent: inhibitors of E. coli AmpC beta-lactamase with detergent | P00811 | AmpC hydrolysis of nitrocefin, absorbance 480 nm, 0.01% Triton | Potency, µM (series often up to 114 µM), without a hit: at the highest dose activity change, negative = inhibition, actives largely listed as inhibitors | 370,000 compounds, 0.041% hits | AID 485294;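 also: 0% = no-compound wells and -100% = no-enzyme wells; nearly all actives have a fitted effect of over 25% in size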
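20 mM phosphate pH 7.0 + 0.01% (detergent screen) or 0.0001% Triton X-100; 5.3 nM AmpC reagent; cpd preinc 15 min RT; nitrocefin (800 uM stock) to start; A480 q20 s × 4 min; Activity was normalised to no-enzyme and no-compound control wells.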
Pf growth 48h: P. falciparum growth inhibition at 48 hours (one generation); 310,000 compounds, 5.9% hits; P. falciparum luciferase growth in erythrocytes, 48 h; AID 504832; Potency, µM (series often up to 28.7 µM), without a hit: at the highest dose activity change, negative = inhibition, hits mostly inhibitors; also: % is scaled to controls: 0 for no effect and ±100 for the full control effect
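Luciferase-expressing P. falciparum in infected erythrocytes (2% hematocrit, 0.1% parasitemia final) in RPMI 1640/0.5% Albumax were exposed to compound for 48 hours at 37 C, 5% CO2; growth read as luminescence.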
Sm TGR block: S. mansoni TGR enzyme inhibition; Potency, µM (top dose mostly 114 µM), inactives show at the highest dose activity change, negative = inhibition, actives largely listed as inhibitors; purified TGR, DTNB reduction, TNB absorbance 405 nm; Q962Y6; 360,000 compounds, 3% hits; AID 485364; also: % is scaled to controls: 0 for no effect and ±100 for the full control effect; nearly all actives have a fitted effect of over 60% in size
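TGR 20 nM + NADPH 100 uM (dispensed conc.), cpd preinc 15 min RT; start with NADPH (500 uM addition) then DTNB (15 mM addition). Kinetic TNB absorbance, 405 nm filter. Four-parameter Hill fit across titration.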
Starred values were filed as active, the others as inactive; i = inactive; u = inconclusive; x = not tested or not shown; [ ] = another dose, or the depositor's remark. Unless noted, calls follow the shape of the dose curve; as a rule, active = well fitted curve in the direction sought with a large enough effect; inconclusive = small, poorly fitted or top-dose-only effect, or another doubt; inactive = no such curve, though single readings can be large; an effect the other way counts as inactive or inconclusive. Potency is read from the fitted curve at half-maximal effect.

SMILES	AmpC inh no detg	Pf growth 96h	SARS PLP yeast	AmpC detergent	Pf growth 48h	Sm TGR block
CCc1nc(-c2cc(S(=O)(=O)N3CCN(c4ccc(F)cc4)CC3)ccc2OC)no1	x	x	x	11.1%	x	1.0%
Cc1ccc(CNC(=O)NCc2noc3ccc(C)cc23)cc1	x	x	x	7.0%	x	-2.2%
CC(=O)N1CC2(CC(=O)OC(C)C)CN(C(C)=O)CC(CC(=O)OC(C)C)(C1)C2=O	-4.9%	11.7µM*	0.5%	0.3%	3.9%	5.0%
CCCc1cc2c(=O)c(-c3nc4ccccc4s3)c(COCC(=O)O)oc2cc1O	-42.2%	15.4%	1.0%	-4.6%	24.3%	39.8µM*
CCN(CC(=O)NCc1cccs1)C(=O)/C=C/c1cc(Br)ccc1OC(F)F	-15.0%	10.4µM*	11.2%[6.58 µM]	0.2%	u	-2.0%
COc1cc2c(cc1NC(=O)C(C)Sc1nc3ccccc3n1C)oc1ccccc12 (stereo unspecified)	-7.4%	7.38µM*	-0.4%	-3.0%	11.7µM*	7.0%
Cc1ccc(OCC(=O)NC2CCS(=O)(=O)C2)c(C)c1 (stereo unspecified)	-5.7%	5.86µM*	-0.3%	5.0%	8.3%	3.0%
O=C(CCCc1nc(-c2ccco2)no1)Nc1ccccc1[N+](=O)[O-]	x	x	x	16.1%	x	-0.2%
CCC1CCCCN1CC(=O)c1c(C)[nH]c2ccc(OC)cc12 (stereo unspecified)	-12.2%	7.0%	0.5%	1.5%	-12.7%	u
COC(=O)C1=C(C)Nc2nnnn2C1c1ccc(Cl)cc1Cl (stereo unspecified)	-12.1%	u	0.3%	0.2%	4.65µM*	3.2%
CCOc1ccc2nc(NCCCNS(=O)(=O)c3ccccc3)c(C#N)cc2c1	8.4%	u	4.1%	5.3%	u	-26.9%
CCc1cc(=O)oc2cc(OCC(=O)N3CCc4ccccc43)ccc12	-20.9%	74.6%	0.3%	-21.1%	19.7%	-2.4%
O=C1NC(=O)C2(COC3(CCCC3)OC2)S1	-14.9%	u	0.6%	0.0%	0.7%	1.9%
Cc1ccc(S(=O)(=O)N(C)C)cc1NC(=O)c1ccccc1SCC(=O)N1CCCC1	-4.5%	u	4.4%	u	u	-0.2%
COc1cc(/C=C(\C#N)c2nc3ccccc3[nH]2)cc(OC)c1O	20.4%	-4.8%	-0.8%	1.1%	u	x
COC(=O)CSC1=C(C#N)C(c2ccccc2)CC(=O)N1 (stereo unspecified)	-0.7%	9.28µM*	7.8%	7.6%	15.5%	7.1%
COc1ccc(S(=O)(=O)N2CCCCCC2)cc1NC(=O)CN(C)Cc1ccc2c(c1)OCO2	-4.6%	u	0.2%	0.5%	11.7µM*	-1.6%
Cc1noc(/C=C/c2cccs2)c1S(=O)(=O)N1CCC(C(=O)NCc2ccccc2Cl)CC1	x	x	x	-1.2%	x	0.7%
OC(CN1CCN(c2ccccc2)CC1)c1ccc2c(c1)CCN2 (stereo unspecified)	-5.6%	9.28µM*	-0.6%	-6.1%	38.7%	-6.1%
Cc1cc2cc(CNC(=O)c3ccc(S(=O)(=O)N4CCCC4)cc3)ccc2n1C	u	9.28µM*	6.3%	-22.2%	u	2.9%
Cc1ccc(C)c2[nH]c(=O)c(C(c3nnnn3CCc3ccccc3)N3CCOCC3)cc12 (stereo unspecified)	89.8%	45.6%	4.4%	-23.0%	u	-39.6%
O=C(NC1CCN(c2ncccn2)CC1)c1ccccc1Cl	-3.4%	10.4µM*	0.1%	u	-10.2%	10.1%
CCCCn1c2ccccc2c2nnc(SCC(=O)NC3=NN=C(c4ccccc4)CS3)nc21	-28.6%	u	-37.6%	-5.3%	2.94µM*	2.8%
O=C(CCl)Nc1cccc(Oc2ccccc2)c1	-50.3%	4.65µM*	3.0%	-13.5%	u	11.2µM*
Cc1ccc(-c2noc(-c3cccnc3N(C)Cc3ccc(Cl)cc3)n2)cc1	x	x	x	6.0%	x	-1.1%
SMILES	AmpC inh no detg	Pf growth 96h	SARS PLP yeast	AmpC detergent	Pf growth 48h	Sm TGR block
Cc1nonc1C(=O)N/N=C/c1cccc(O)c1	-10.5%	2.08µM*	-15.2%	u	-14.9%	11.2µM*
C=CCn1c(SC(C)C(=O)NCCC2=CCCCC2)nc2ccccc2c1=O (stereo unspecified)	58.5%	13.1µM*	2.8%	3.9%	x	4.2%
COc1ccc(S(=O)(=O)N2CCC(c3nc4ccccc4s3)CC2)cc1OC	x	x	x	19.7%	x	1.5%
Cc1cccc2sc(N(Cc3cccnc3)C(=O)CCc3ccccc3)nc12	x	x	x	3.3%	x	5.7%
CCOC(=O)c1c(C)[nH]c(C)c1S(=O)(=O)N1CCCC(C(=O)N2CCN(c3ccccc3F)CC2)C1 (stereo unspecified)	x	x	x	-3.5%	x	-8.3%
CCCCCNCc1ccc(Cl)cc1	-37.9%	104.6%	1.3%	-1.2%	4.7%	4.3%
CCc1nc2ccc(C(=O)N3CCN(c4ccccc4)CC3)cc2nc1CC	127.0%	2.62µM*	-2.1%	1.5%	-5.2%	8.0%
O=C(NNc1nc(-c2ccccc2)cs1)c1ccccc1	-39.5%	2.33µM*	-1.3%	1.5%	u	-10.3%
CCN(c1ccc(Cl)cc1)S(=O)(=O)c1nnc(NC(=O)C2CCCCC2)s1	x	x	x	19.7%	x	2.7%
CC1CCCCC12NC(=O)N(CC(=O)Nc1ccc3[nH]c(=O)[nH]c3c1)C2=O (stereo unspecified)	-19.4%	14.7%	0.5%	u	7.0%	1.4%
O=Cc1ccc(C(=O)OCC(=O)NC(=O)Nc2ccccc2F)cc1	28.2µM*	x	-4.8%	x	x	x
CC(NCc1cccs1)c1ccccc1 (stereo unspecified)	-6.7%	11.7µM*	-0.2%	-4.5%	36.4%	x
C=CCn1c(COc2ccccc2)nnc1SCc1ccc(C#N)cc1	5.6%	0.928µM*	-3.9%	-7.6%	-9.7%	-7.0%
CC1Oc2ccccc2N(Cc2ccccc2Cl)C1=O (stereo unspecified)	-18.5%	11.7µM*	2.5%	u	u	-22.5%
COc1ccc(NC(=O)CCCn2c(=O)[nH]c3ccccc3c2=O)cc1	-26.9%	-1.4%	4.7%	3.4%	2.33µM*	-26.1%
CC1Oc2ccccc2N(CC(=O)NCc2ccc3c(c2)OCO3)C1=O (stereo unspecified)	-15.2%	11.7µM*	1.4%	-5.2%	34.6%	8.7%
COc1ccccc1NS(=O)(=O)c1ccc(C(=O)Nc2ncccc2O)cc1	-17.7%	u	-2.8%	5.8%	4.65µM*	-25.1%
COc1ccc(NC(=O)CSc2nc(O)cc(=O)n2-c2ccccc2)cc1	-21.3%	39.7%	1.1%	8.6%	1.1%	2.6%
Cc1cc(C(=O)CCC(=O)NCC(=O)Nc2c(C)cccc2C)c(C)s1	109.3%	x	1.7%	x	x	x

High-throughput results: PubChem, National Center for Advancing Translational Sciences (NCATS)
